High-throughput results from PubChem BioAssay.
Imprint erasure = induces erasure of genomic imprints in mouse ES cells. mouse ES Peg3-LacZ reporter, beta-gal luminescence, 40 h. Potency, µM (top dose mostly 60.7 µM), most hits filed as activators. hit rate 0.02% among 110,000. AID 1948
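Gelatin-coated wells received 300 freshly trypsinized female ES cells with a Peg3LacZ-Neo reporter on the maternal allele, then incubated 40 hours at 37C. BetaGlo was added for 5 minutes at room temperature before a single luminescence read.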
IkB signaling = suppresses IkB signaling in ABC-DLBCL reporter cells | Potency, µM (series often up to 57.1 µM) | AID 445 | hit rate 0.04% among 110,000 | ABC-DLBCL IkBa-CBG/CBR dual luciferase ratio, 4 h; response scale: scaled: untreated 0%, proteasome inhibitor 100%; active = well fitted curve in the direction sought with a large enough effect in the signal ratio, not every such curve was filed as active; inconclusive = small, poorly fitted or top-dose-only effect, or a change in a side signal; the % refers to the signal ratio;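 also: the direction sought is a rising ratio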
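In this assay, an IκBα–CBG68 fusion accumulates when IKK-driven degradation is blocked; native CBR normalizes for cell number. OCI-Ly3 cells were treated 4 h with compound and doxycycline, then green and red light read after Chroma-Glo addition.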
p53ts 32C tox = cytotoxicity in p53ts cells at permissive temperature; H1299-p53A138V at 32C, ATP luminescence viability, 24 h; Potency, µM (highest dose often 46.1 µM), usual class: cytotoxic; AID 924; hit rate 0.93% among 130,000; also: nearly all actives have a fitted effect of over 55% in size
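ATP-content luminescence (ATPlite) read-out after 24 h compound exposure at 32C in H1299-p53A138V cells (600/well). Tested up to 46 uM. Normalized to DMSO (0%) and 100 uM tamoxifen (100% killing); Hill-fit AC50.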
p53ts 39C kill = kills p53ts cells at the nonpermissive temperature | H1299-p53A138V viability at 39C, ATP luminescence, 24 h | Potency, µM (series often up to 46.1 µM), most hits filed as cytotoxic | hit rate 1.5% among 130,000; also: nearly all actives have a fitted effect of over 55% in size
A number is an active result; n = inactive; u = inconclusive; x = no result given; [ ] = remark or other dose. Shown are actives, neighbours in structure and some others; about 1.8% of the full set was active somewhere. Unless noted, calls follow the shape of the dose curve; as a rule, active = well fitted curve in the direction sought with a large enough effect; inconclusive = small, poorly fitted or top-dose-only effect, or another doubt; inactive = no such curve, though single readings can be large; an effect the other way counts as inactive or inconclusive.

SMILES	Imprint erasure	IkB signaling	p53ts 32C tox	p53ts 39C kill
CC(C)C1=CC2=CC[C@H]3[C@@](C)(CCC[C@]3(C)C(=O)O)[C@@H]2CC1	x	n[11.4 µM]	x	x
Cc1cccc(OC(=O)c2cc(-c3ccc4c(c3)OCCO4)on2)c1	n[10.9 µM]	u	20µM	20µM
c1c2c(cc3sc(N4CCOCC4)nc13)OCO2	n	n	10µM	u
CC(=O)[C@]1(O)CC[C@@H]2[C@H]3C[C@@H](C)C4=CC(=O)CC[C@@]4(C)C3[C@@H](O)C[C@]21C (stereo partly drawn)	n[10.9 µM]	x	x	x
Cc1ccc(NC(=O)CSc2nnc3[nH]c(=O)cc(-c4ccccc4)n23)cc1Cl	n[10.9 µM]	u	u	1.58µM
Cc1cccc(C)c1OCCCn1c(CCNC(=O)C2CCCCC2)nc2ccccc21	n[10.9 µM]	u	u	16µM
Cc1ccc(NC(=O)CSc2nc(=O)n(CCN3CCOCC3)c3c2CCC3)cc1Cl	n[10.9 µM]	u	n	n
C[C@@H]1C(=O)O[C@@H]2C[C@@]34[C@H]5C[C@@H](C(C)(C)C)[C@@]36[C@@H](OC(=O)[C@@H]6O)O[C@]4(C(=O)O5)[C@@]12O	x	n[11.4 µM]	x	x
CCCN(CCC)CCCNC(=O)c1cnn(-c2ccc(F)cc2)c1-n1cccc1	n[10.9 µM]	n	n	n
CCCN(CCC)CCNC(=O)c1cc2c(-c3ccc(Cl)cc3)nn(C)c2s1	n[10.9 µM]	u	n	13µM
Cc1ccc(SCC(=O)Nc2ccc3oc(-c4cccc(C)c4)nc3c2)cc1	n[10.9 µM]	n	n	n
CC(C)c1ccc2c(c1)CC[C@H]1[C@](C)(CN)CCC[C@]21C	n	x	u	15.8µM
c1ccc(-c2cccc(N3CCC4(CCNCC4)CC3)c2)cc1	x	n[11.4 µM]	n	16µM
CCC1CCCCN1CCCNC(=O)c1cc2c(Cl)nc3ccc(C)cc3c2s1 (stereo not drawn)	n[10.9 µM]	n	n	13µM
COc1ccc(-c2cc(C(=O)NCCc3ccccc3)c3c(-c4ccc(Cl)cc4)[nH]nc3n2)cc1	n[10.9 µM]	n	13µM	13µM
CCOCCCNCC(O)c1ccccc1 (stereo not drawn)	x	x	x	n
O=c1c(-c2ccc(F)cc2)nc2cnc(N3CCNCC3)nc2n1-c1ccccc1	n	n[11.4 µM]	12.6µM	u
